Test results reported in publication PMC7862700, “An all-to-all approach to the identification of sequence-specific readers for epigenetic DNA modifications on cytosine”.

Biological target: T1, ETS2 (Homo sapiens, UniProt P15036 1-469)
T1 sequence: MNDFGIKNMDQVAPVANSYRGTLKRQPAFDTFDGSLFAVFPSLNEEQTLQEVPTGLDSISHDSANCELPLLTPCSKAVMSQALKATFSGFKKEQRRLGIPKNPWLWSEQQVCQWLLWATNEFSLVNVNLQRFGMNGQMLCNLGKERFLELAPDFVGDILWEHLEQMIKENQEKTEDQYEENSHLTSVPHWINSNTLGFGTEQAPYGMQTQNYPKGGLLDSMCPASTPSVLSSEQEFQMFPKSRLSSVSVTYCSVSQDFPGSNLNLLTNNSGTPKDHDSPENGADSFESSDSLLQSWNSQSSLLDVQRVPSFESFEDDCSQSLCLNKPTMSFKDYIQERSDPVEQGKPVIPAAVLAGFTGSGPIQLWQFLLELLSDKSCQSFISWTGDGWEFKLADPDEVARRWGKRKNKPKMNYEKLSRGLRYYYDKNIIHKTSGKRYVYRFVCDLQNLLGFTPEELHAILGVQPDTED
Test: DAPPL (digital affinity profiling via proximity ligation, sequencing); 10 mM Tris-HCl pH 7.5, 50 mM NaCl, 1 mM DTT, 4% glycerol, room temperature, 30 min; GST-TFs on glutathione beads, 16-mer random dsDNA library, 0.1% formaldehyde crosslink after washing; high values mean tight binding
Settings: protein: recombinant; tags: N-terminal GST; dsDNA, one strand shown
Method in brief: (§1)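 Binding signal is each hexamer's read frequency for a factor divided by its frequency in the tag-only sample. The factors were GST-fused human transcription factors from yeast, captured on glutathione beads, DNA-barcoded and pooled with that sample. Pools were incubated with 200 nmole of a random double-stranded 16-mer DNA library in Tris/NaCl/DTT/glycerol buffer at room temperature for 30 min, then washed, crosslinked with 0.1% formaldehyde, proximity-ligated with BsaI/T4 ligase (1 h, 37 °C), PCR-amplified and sequenced on an Illumina NextSeq500.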

Going from TCATTC to TACCCT, the binding signal rises from 1.13 fold enrichment (6-mer frequency, TF over GST control) to 1.29 fold enrichment (6-mer frequency, TF over GST control).

First: TAAGAA
Second: GATATA
The binding signal of the first is lower: 1.03 fold enrichment (6-mer frequency, TF over GST control) for the first, 1.16 fold enrichment (6-mer frequency, TF over GST control) for the second.

First: TGTTAT
Second: CCTACG
The binding signal of the first is lower: 1.34 fold enrichment (6-mer frequency, TF over GST control) for the first, 1.35 fold enrichment (6-mer frequency, TF over GST control) for the second.

Compared with ACTACG, TCCAAG is lower in binding signal: 1.26 fold enrichment (6-mer frequency, TF over GST control) for the first, 1.13 fold enrichment (6-mer frequency, TF over GST control) for the second.

Compared with AACTGC, ATTACA is lower in binding signal: 1.3 fold enrichment (6-mer frequency, TF over GST control) for the first, 1.11 fold enrichment (6-mer frequency, TF over GST control) for the second.

First: TAATTC
Second: TGCTCC
The binding signal of the first is higher: 1.48 fold enrichment (6-mer frequency, TF over GST control) for the first, 1.45 fold enrichment (6-mer frequency, TF over GST control) for the second.

First: AAATTG
Second: TATCCT
The binding signal of the first is lower: 1.22 fold enrichment (6-mer frequency, TF over GST control) for the first, 1.81 fold enrichment (6-mer frequency, TF over GST control) for the second.

Going from CCGAAC to CATACT, the binding signal rises from 1.26 fold enrichment (6-mer frequency, TF over GST control) to 1.32 fold enrichment (6-mer frequency, TF over GST control).

Going from TTTCCG to CCCATA, the binding signal falls from 3.92 fold enrichment (6-mer frequency, TF over GST control) to 1.29 fold enrichment (6-mer frequency, TF over GST control).

Going from AGCTAC to ATCCCT, the binding signal rises from 1.09 fold enrichment (6-mer frequency, TF over GST control) to 1.23 fold enrichment (6-mer frequency, TF over GST control).

Biological target: T2, SPDEF (Homo sapiens, UniProt O95238 1-335)
T2 sequence: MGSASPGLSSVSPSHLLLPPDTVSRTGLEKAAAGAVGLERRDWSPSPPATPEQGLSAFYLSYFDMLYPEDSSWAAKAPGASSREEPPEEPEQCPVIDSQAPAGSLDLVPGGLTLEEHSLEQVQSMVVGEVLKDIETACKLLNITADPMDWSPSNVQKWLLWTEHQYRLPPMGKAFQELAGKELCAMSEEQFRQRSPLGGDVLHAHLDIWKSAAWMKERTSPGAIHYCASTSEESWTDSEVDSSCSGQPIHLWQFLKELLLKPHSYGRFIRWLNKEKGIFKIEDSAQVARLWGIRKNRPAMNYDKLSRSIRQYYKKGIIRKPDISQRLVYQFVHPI
Test: as above
Settings: protein: recombinant; tags: N-terminal GST; dsDNA, one strand shown
Method in brief: as §1

First: ACCTTT
Second: ATAAAA
The binding signal of the first is higher: 1.34 fold enrichment (6-mer frequency, TF over GST control) for the first, 1.12 fold enrichment (6-mer frequency, TF over GST control) for the second.

First: CTTATA
Second: TTCATG
The binding signal of the first is higher: 1.51 fold enrichment (6-mer frequency, TF over GST control) for the first, 1.27 fold enrichment (6-mer frequency, TF over GST control) for the second.

First: AAACCC
Second: AAATAT
The binding signal of the first is lower: 1.34 fold enrichment (6-mer frequency, TF over GST control) for the first, 1.35 fold enrichment (6-mer frequency, TF over GST control) for the second.

Compared with CCTGGA, ATCTTC is lower in binding signal: 1.57 fold enrichment (6-mer frequency, TF over GST control) for the first, 1.55 fold enrichment (6-mer frequency, TF over GST control) for the second.

First: CTGAAC
Second: TTTGAT
The binding signal of the first is higher: 1.47 fold enrichment (6-mer frequency, TF over GST control) for the first, 1.12 fold enrichment (6-mer frequency, TF over GST control) for the second.

Going from CCTAGC to TCCATT, the binding signal falls from 1.21 fold enrichment (6-mer frequency, TF over GST control) to 1.2 fold enrichment (6-mer frequency, TF over GST control).

Compared with CCTTGG, TTTTAA is lower in binding signal: 1.25 fold enrichment (6-mer frequency, TF over GST control) for the first, 1.21 fold enrichment (6-mer frequency, TF over GST control) for the second.

Going from AATTGT to TCTGGC, the binding signal falls from 1.21 fold enrichment (6-mer frequency, TF over GST control) to 1.15 fold enrichment (6-mer frequency, TF over GST control).

First: ATGGCC
Second: GCGACT
The binding signal of the first is higher: 1.32 fold enrichment (6-mer frequency, TF over GST control) for the first, 1.13 fold enrichment (6-mer frequency, TF over GST control) for the second.

Going from ATATCT to TCCCCC, the binding signal rises from 1.22 fold enrichment (6-mer frequency, TF over GST control) to 1.35 fold enrichment (6-mer frequency, TF over GST control).

Going from TCATTC to TACCCT, the binding signal rises from 1.09 fold enrichment (6-mer frequency, TF over GST control) to 1.29 fold enrichment (6-mer frequency, TF over GST control).

Going from TAAGAA to GATATA, the binding signal rises from 1.06 fold enrichment (6-mer frequency, TF over GST control) to 1.32 fold enrichment (6-mer frequency, TF over GST control).

TGTTAT and CCTACG are the same in binding signal: 1.41 fold enrichment (6-mer frequency, TF over GST control) for the first, 1.41 fold enrichment (6-mer frequency, TF over GST control) for the second.

Compared with ACTACG, TCCAAG is lower in binding signal: 1.27 fold enrichment (6-mer frequency, TF over GST control) for the first, 1.17 fold enrichment (6-mer frequency, TF over GST control) for the second.

Going from AACTGC to ATTACA, the binding signal falls from 1.28 fold enrichment (6-mer frequency, TF over GST control) to 1.18 fold enrichment (6-mer frequency, TF over GST control).

Going from TAATTC to TGCTCC, the binding signal rises from 1.37 fold enrichment (6-mer frequency, TF over GST control) to 1.74 fold enrichment (6-mer frequency, TF over GST control).

First: AAATTG
Second: TATCCT
The binding signal of the first is lower: 1.19 fold enrichment (6-mer frequency, TF over GST control) for the first, 2.67 fold enrichment (6-mer frequency, TF over GST control) for the second.

First: CCGAAC
Second: CATACT
The binding signal of the first is higher: 1.28 fold enrichment (6-mer frequency, TF over GST control) for the first, 1.23 fold enrichment (6-mer frequency, TF over GST control) for the second.

Compared with TTTCCG, CCCATA is lower in binding signal: 3.35 fold enrichment (6-mer frequency, TF over GST control) for the first, 1.19 fold enrichment (6-mer frequency, TF over GST control) for the second.

First: AGCTAC
Second: ATCCCT
The binding signal of the first is lower: 1.02 fold enrichment (6-mer frequency, TF over GST control) for the first, 1.41 fold enrichment (6-mer frequency, TF over GST control) for the second.

Biological target: T3, ETV7 (Homo sapiens, UniProt Q9Y603 1-341)
T3 sequence: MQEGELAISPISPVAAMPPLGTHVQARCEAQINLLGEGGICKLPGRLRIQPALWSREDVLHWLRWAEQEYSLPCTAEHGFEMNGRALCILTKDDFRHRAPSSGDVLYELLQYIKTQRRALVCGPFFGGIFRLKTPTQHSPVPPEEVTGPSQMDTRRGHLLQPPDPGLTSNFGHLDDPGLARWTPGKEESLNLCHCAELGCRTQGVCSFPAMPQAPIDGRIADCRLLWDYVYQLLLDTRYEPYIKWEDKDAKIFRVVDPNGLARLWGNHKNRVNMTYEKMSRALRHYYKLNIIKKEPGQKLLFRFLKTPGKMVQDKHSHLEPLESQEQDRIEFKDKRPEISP
Test: as above
Settings: protein: recombinant; tags: N-terminal GST; dsDNA, one strand shown
Method in brief: as §1

First: ACCTTT
Second: ATAAAA
The binding signal of the first is higher: 1.36 fold enrichment (6-mer frequency, TF over GST control) for the first, 1.1 fold enrichment (6-mer frequency, TF over GST control) for the second.

Compared with CTTATA, TTCATG is lower in binding signal: 1.39 fold enrichment (6-mer frequency, TF over GST control) for the first, 1.35 fold enrichment (6-mer frequency, TF over GST control) for the second.

Going from AAACCC to AAATAT, the binding signal rises from 1.25 fold enrichment (6-mer frequency, TF over GST control) to 1.4 fold enrichment (6-mer frequency, TF over GST control).

Compared with CCTGGA, ATCTTC is higher in binding signal: 1.34 fold enrichment (6-mer frequency, TF over GST control) for the first, 1.43 fold enrichment (6-mer frequency, TF over GST control) for the second.

Going from CTGAAC to TTTGAT, the binding signal rises from 1.21 fold enrichment (6-mer frequency, TF over GST control) to 1.28 fold enrichment (6-mer frequency, TF over GST control).

Going from CCTAGC to TCCATT, the binding signal rises from 1.18 fold enrichment (6-mer frequency, TF over GST control) to 1.26 fold enrichment (6-mer frequency, TF over GST control).

First: CCTTGG
Second: TTTTAA
The binding signal of the first is lower: 1.22 fold enrichment (6-mer frequency, TF over GST control) for the first, 1.32 fold enrichment (6-mer frequency, TF over GST control) for the second.

First: AATTGT
Second: TCTGGC
The binding signal of the first is higher: 1.39 fold enrichment (6-mer frequency, TF over GST control) for the first, 1.24 fold enrichment (6-mer frequency, TF over GST control) for the second.

Compared with ATGGCC, GCGACT is lower in binding signal: 1.44 fold enrichment (6-mer frequency, TF over GST control) for the first, 1.14 fold enrichment (6-mer frequency, TF over GST control) for the second.

First: ATATCT
Second: TCCCCC
The binding signal of the first is lower: 1.2 fold enrichment (6-mer frequency, TF over GST control) for the first, 1.52 fold enrichment (6-mer frequency, TF over GST control) for the second.

First: TCATTC
Second: TACCCT
The binding signal of the first is lower: 1.15 fold enrichment (6-mer frequency, TF over GST control) for the first, 1.27 fold enrichment (6-mer frequency, TF over GST control) for the second.

Compared with TAAGAA, GATATA is lower in binding signal: 1.12 fold enrichment (6-mer frequency, TF over GST control) for the first, 1.1 fold enrichment (6-mer frequency, TF over GST control) for the second.

Going from TGTTAT to CCTACG, the binding signal rises from 1.24 fold enrichment (6-mer frequency, TF over GST control) to 1.49 fold enrichment (6-mer frequency, TF over GST control).

Compared with ACTACG, TCCAAG is lower in binding signal: 1.4 fold enrichment (6-mer frequency, TF over GST control) for the first, 1.07 fold enrichment (6-mer frequency, TF over GST control) for the second.

First: AACTGC
Second: ATTACA
The binding signal of the first is higher: 1.3 fold enrichment (6-mer frequency, TF over GST control) for the first, 1.08 fold enrichment (6-mer frequency, TF over GST control) for the second.

First: TAATTC
Second: TGCTCC
The binding signal of the first is lower: 1.38 fold enrichment (6-mer frequency, TF over GST control) for the first, 1.63 fold enrichment (6-mer frequency, TF over GST control) for the second.

Going from AAATTG to TATCCT, the binding signal rises from 1.25 fold enrichment (6-mer frequency, TF over GST control) to 1.67 fold enrichment (6-mer frequency, TF over GST control).

Going from CCGAAC to CATACT, the binding signal rises from 1.14 fold enrichment (6-mer frequency, TF over GST control) to 1.28 fold enrichment (6-mer frequency, TF over GST control).

Compared with TTTCCG, CCCATA is lower in binding signal: 3.55 fold enrichment (6-mer frequency, TF over GST control) for the first, 1.19 fold enrichment (6-mer frequency, TF over GST control) for the second.

Going from AGCTAC to ATCCCT, the binding signal falls from 1.31 fold enrichment (6-mer frequency, TF over GST control) to 1.14 fold enrichment (6-mer frequency, TF over GST control).
